The structures appear in SMILES notation. Active and inactive are the calls of the source. The calls were made as follows: active = hit-call score of the fitted dose curve at least 0.9, where 1 is the maximum; inactive = score below 0.9.

Read-out in the first assay: growth arrest and DNA damage 45 (GADD45B), GADD45B (gene 4616)
In words: LTEA_HepaRG_GADD45B: Life Technologies and Expression Analysis (LTEA) Assay for growth arrest and DNA damage 45 (GADD45B) using HepaRG (AID 2283461). The note with it: mRNA level, 48 h; actives raise or lower the signal. A digest of the protocol: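 qRT-PCR read-out (Fluidigm TaqMan, housekeeping-normalized) of mRNA change in human HepaRG cells after 48 h chemical exposure; 8-point curve, top 100 uM, half-log steps, 0.5% DMSO vehicle; gain or loss fitted relative to DMSO baseline.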
Consider `CCOC(=O)c1ccc(O)cc1`, for which the result was inactive.

`CCCN(CCC)c1c([N+](=O)[O-])cc(C(F)(F)F)c(N)c1[N+](=O)[O-]`: the molecule was called inactive.

As to `O=C(c1ccccc1)C1CCCCC1`, the result was inactive.

In the case of `C=CCOC(Cn1ccnc1)c1ccc(Cl)cc1Cl` (stereo not drawn), the AC50 (as a rule, the concentration giving half of the maximal activity seen) was 91.3 µM (active).

Consider `CC(C)CCCCCCc1ccc(O)cc1`, for which the result was inactive.

For `COCCO`, the outcome was inactive.

With `N[C@@H](Cc1cc(I)c(Oc2ccc(O)c(I)c2)c(I)c1)C(=O)O`, the AC50 is 7.94 µM (active).

As for `COc1c(Cl)ccc(Cl)c1C(=O)O`, the molecule was classed as inactive.

In the case of `CCC(C)OC(=O)N1CCCCC1CCO` (stereo not drawn), the outcome was inactive.

For the molecule `O=C(O)C1(C(=O)Nc2ccc(Cl)cc2Cl)CC1`, the molecule was classed as inactive.

Turning to `OB(O)O`, the result was inactive.

For the molecule `CC(=O)[C@H]1CC[C@H]2[C@@H]3CCC4=CC(=O)CC[C@]4(C)[C@H]3CC[C@]12C`, the AC50 is 30 µM (active).

As for `CCCCC(CC)CN1C(=O)C2C3C=CC(C3)C2C1=O` (stereo not drawn), the molecule was classed as inactive.

Regarding `CCN(Cc1c(F)cccc1Cl)c1c([N+](=O)[O-])cc(C(F)(F)F)cc1[N+](=O)[O-]`, the concentration at half-maximal activity (AC50) is 50 µM (active).

For `C[C@]12C[C@H](O)[C@H]3[C@@H](CCC4=CC(=O)CC[C@@]43C)[C@@H]1CC[C@@H]2C(=O)CO`, the outcome was inactive.

For `C#CCOC(=O)[C@@H](C)Oc1ccc(Oc2ncc(Cl)cc2F)cc1`, the result was inactive.

On to `Cc1nn(C)c(Oc2ccccc2)c1C=NOCc1ccc(C(=O)OC(C)(C)C)cc1`, for which the molecule was called inactive.

On to `CCOC(=O)C(C)Oc1ccc(Oc2nc3ccc(Cl)cc3o2)cc1` (stereo not drawn), for which the outcome was inactive.

Regarding `CCOC(=O)COc1cc(-n2ncc(C(F)(F)F)c(C)c2=O)c(F)cc1Cl`, the outcome was inactive.

As for `Oc1ccc(C(c2ccc(O)cc2)C(Cl)(Cl)Cl)cc1`, the half-maximal activity concentration (AC50) was 93.8 µM (active).

Consider `c1ccc(Nc2ccccc2)cc1`, for which the result was inactive.

As to `CCCOC(=O)c1ccc(C(=O)OCCC)nc1`, the outcome was inactive.

For the molecule `CCCCC(CC)COC(=O)c1ccccc1C(=O)O` (stereo not drawn), the molecule was classed as inactive.

Turning to `CCSC(=O)N(CC(C)C)CC(C)C`, the molecule was called inactive.

In the case of `CCCCOC(=O)C(C)Oc1ccc(Oc2ccc(C(F)(F)F)cn2)cc1` (stereo not drawn), the molecule was called inactive.

`CCOC(=O)C(C)Oc1ccc(Oc2cnc3cc(Cl)ccc3n2)cc1` (stereo not drawn): the molecule was classed as inactive.

Read-out in a further assay: ABC Transporter (ABCC3), ABCC3 (gene 8714)
The experiment in a line: LTEA_HepaRG_ABCC3: Life Technologies and Expression Analysis (LTEA) Assay for ABC Transporter (ABCC3) using HepaRG (AID 2283462). The following applies: mRNA level, 48 h; actives raise or lower the signal. The method, boiled down: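 qRT-PCR read-out of ABCC3 transcript, normalized to three housekeeping genes (ACTB, GAPDH, POLR2A), after 48 h chemical exposure of human HepaRG cells. Eight half-log concentrations, highest 100 uM, in 0.5% DMSO; gain or loss fitted relative to DMSO baseline.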
With `CCOC(=O)c1ccc(O)cc1`, the outcome was inactive.

Regarding `CCCN(CCC)c1c([N+](=O)[O-])cc(C(F)(F)F)c(N)c1[N+](=O)[O-]`, the molecule was classed as inactive.

With `O=C(c1ccccc1)C1CCCCC1`, the molecule was classed as inactive.

Consider `C=CCOC(Cn1ccnc1)c1ccc(Cl)cc1Cl` (stereo not drawn), for which the concentration at half-maximal activity (AC50) is 35.5 µM (active).

In the case of `CC(C)CCCCCCc1ccc(O)cc1`, the call was inactive.

On to `COCCO`, for which the call was inactive.

Consider `N[C@@H](Cc1cc(I)c(Oc2ccc(O)c(I)c2)c(I)c1)C(=O)O`, for which the molecule was called inactive.

`COc1c(Cl)ccc(Cl)c1C(=O)O`: the molecule was classed as inactive.

For the molecule `CCC(C)OC(=O)N1CCCCC1CCO` (stereo not drawn), the call was inactive.

As to `CC(C)(C)[C@@H](O)[C@@H](Cc1ccc(Cl)cc1)n1cncn1`, the call was inactive.

Regarding `O=C(O)C1(C(=O)Nc2ccc(Cl)cc2Cl)CC1`, the call was inactive.

Turning to `OB(O)O`, the result was inactive.

On to `CC(=O)[C@H]1CC[C@H]2[C@@H]3CCC4=CC(=O)CC[C@]4(C)[C@H]3CC[C@]12C`, for which the half-maximal activity concentration (AC50) was 28.2 µM (active).

Regarding `CCCCC(CC)CN1C(=O)C2C3C=CC(C3)C2C1=O` (stereo not drawn), the AC50 is 50 µM (active).

As for `CCN(Cc1c(F)cccc1Cl)c1c([N+](=O)[O-])cc(C(F)(F)F)cc1[N+](=O)[O-]`, the outcome was inactive.

`C[C@]12C[C@H](O)[C@H]3[C@@H](CCC4=CC(=O)CC[C@@]43C)[C@@H]1CC[C@@H]2C(=O)CO`: the molecule was called inactive.

With `C#CCOC(=O)[C@@H](C)Oc1ccc(Oc2ncc(Cl)cc2F)cc1`, the result was inactive.

`Cc1nn(C)c(Oc2ccccc2)c1C=NOCc1ccc(C(=O)OC(C)(C)C)cc1`: the AC50 is 1.24 µM (active).

On to `CCOC(=O)C(C)Oc1ccc(Oc2nc3ccc(Cl)cc3o2)cc1` (stereo not drawn), for which the outcome was inactive.

With `CCOC(=O)COc1cc(-n2ncc(C(F)(F)F)c(C)c2=O)c(F)cc1Cl`, the molecule was called inactive.

On to `Oc1ccc(C(c2ccc(O)cc2)C(Cl)(Cl)Cl)cc1`, for which the call was inactive.

As for `c1ccc(Nc2ccccc2)cc1`, the molecule was called inactive.

In the case of `CCCOC(=O)c1ccc(C(=O)OCCC)nc1`, the molecule was classed as inactive.

As to `CCCCC(CC)COC(=O)c1ccccc1C(=O)O` (stereo not drawn), the molecule was called inactive.

Consider `CCSC(=O)N(CC(C)C)CC(C)C`, for which the molecule was classed as inactive.

Turning to `CCCCOC(=O)C(C)Oc1ccc(Oc2ccc(C(F)(F)F)cn2)cc1` (stereo not drawn), the molecule was called inactive.

Turning to `CCOC(=O)C(C)Oc1ccc(Oc2cnc3cc(Cl)ccc3n2)cc1` (stereo not drawn), the molecule was called inactive.

These data come from PubChem BioAssay (EPA / NIEHS).
